This excerpt belongs to a sample that is enriched for hits.
CBX7 inh = blocks human CBX7 binding to H3K27me3 peptide | O95931 | normalised signal (fraction of DMSO) (no concentration beside the values) | 1.1% of 66,000 active | AlphaScreen His6-CBX7 / biotin-H3K27me3 peptide binding; hits give low values; in the data active = normalised signal below about 0.5
Target sequence (O95931 whole entry, looked up): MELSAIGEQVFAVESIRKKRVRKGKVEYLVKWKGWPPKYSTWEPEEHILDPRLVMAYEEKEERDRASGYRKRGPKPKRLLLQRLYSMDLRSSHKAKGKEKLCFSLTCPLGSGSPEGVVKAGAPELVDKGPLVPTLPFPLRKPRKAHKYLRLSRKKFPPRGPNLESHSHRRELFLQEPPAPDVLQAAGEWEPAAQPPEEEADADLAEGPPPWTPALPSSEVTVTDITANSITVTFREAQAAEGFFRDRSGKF
Of the large screens only hits and unclear results are named; the others gave an inactive call.

CCOc1ccc(-n2nc(C(=O)Nc3nc4ccc(OC)cc4s3)c3ccccc3c2=O)cc1	none
Cc1ccc(Nc2c(-c3c(F)cccc3Cl)nc3cccc(C)n23)cc1	none
Cc1ccc2nc(-c3cccnc3)c(Nc3ccccc3)n2c1	none
CCN(CC)c1ccc(Nc2nc(-c3c(C)nc4cc(C)ccn34)cs2)cc1	CBX7 inh 0.235
C=CCN(c1ccccc1)S(=O)(=O)c1ccc2[nH]cc(C(=O)NCCCOC)c(=O)c2c1	none
Cc1nc(Nc2ccccc2F)c2c(C)c(C)sc2n1	CBX7 inh 0.47
Cc1cc(NS(=O)(=O)c2cn(C)cn2)ccc1Br	none
CCCN(CCC)S(=O)(=O)c1ccc2c(c1)CCN2C(C)=O	none
O=C(c1ccc(CSc2nc3ccncc3[nH]2)cc1)N1CCC(Cc2ccccc2)CC1	none
Fc1ccc(-c2nnc3ccc4ccccc4n23)cc1	none
c1ccc(C(OCCn2cncn2)c2ccccc2)cc1	none
Cc1ccc(CNC(=O)CN(C)S(=O)(=O)c2ccc3nc(C)sc3c2)cc1	none
COc1ccc(S(=O)(=O)N(C)CCc2ccccn2)cc1	none
CCCC1=Nc2cc(C(=O)N3CCN(c4ccccc4F)CC3)ccc2Sc2ccccc21	none
CCOC(=O)Cn1c(=O)c(-c2ccccc2NCc2ccccc2)nc2ccccc21	none
CCCCNS(=O)(=O)c1ccc2nc(-c3cccnc3)cc(C(=O)NCCc3ccccc3)c2c1	none
COc1ccc(-c2nc(-c3ccccc3)c(-c3ccc(Sc4ccccc4)cc3)[nH]2)cc1OC	none
O=C(NCc1ccc2c(c1)OCO2)[C@@H](c1ccccc1)N1Cc2ccccc2C1=O	none
CCOC(=O)C1CCN(c2c(NCCOC)c(=O)c2=O)CC1	none
Cc1ccc2nc(-c3ccccn3)c(Nc3ccccc3C)n2c1	CBX7 inh 0.0067
CCOC(=O)c1ccc(NC(=O)CSc2nccn2-c2ccc(Cl)cc2)cc1	none
COc1ccc(-n2ccnc2SCC(=O)Nc2ccc(C)c(Cl)c2)cc1	CBX7 inh 0.472
CCc1nnc(NC(=O)c2ccc(S(=O)(=O)N(C)C)cc2)o1	CBX7 inh 0.042
COC(=O)c1ccc(OCC(O)Cn2cnc3cc(C)c(C)cc32)cc1 (stereo unspecified)	none
COc1ccc(C2NCCc3c2[nH]c2ccccc32)cc1CSc1nc2ccccc2[nH]1 (stereo unspecified)	none
CC1(C)CC(=O)C2=C(C1)N(c1ccc(Cl)cc1)C(=O)CC2c1cccs1 (stereo unspecified)	none
COc1ccc(-c2nc3ncccn3c2Nc2ccc(C)cc2)cc1	none
Cc1ccc(Nc2c(-c3cccnc3)nc3ccc(C)cn23)cc1	none
COCc1nnc(NC(=O)c2ccc(S(=O)(=O)N(C)c3ccccc3)cc2)o1	none
Fc1ccc(Nc2c(-c3ccccn3)nc3ccc(Cl)cn23)cc1	none
CC(C)(c1ccccc1)c1ccc(OCCN2CCOCC2)cc1	CBX7 inh 0.3
Cc1ccc(N(C)C(=O)Cn2ncc3c2-c2ccccc2OC3)cc1C	none
Clc1ccc2nc(-c3ccccn3)c(Nc3ccccc3)n2c1	none
Oc1ccc(-c2nc3ccc(Cl)cn3c2Nc2ccc3c(c2)OCCO3)cc1	none
CCCNC(=O)c1ccc2c(c1)ncn2-c1ccc(F)cc1F	none
CCc1ccc(-c2nc(CN3CCC(C(=O)O)CC3)c(C)o2)cc1	none
COc1ccccc1OCc1nc2ccccc2n1Cc1ccccc1	none
Cc1cccc(NC(=O)c2c(-c3c(Cl)cccc3Cl)noc2C)n1	none
COC(=O)c1c[nH]n2c(NC3CCCC3)c(-c3ccc(F)cc3)nc12	CBX7 inh 0.28
O=C(O)c1c[nH]c2ccc(S(=O)(=O)NCc3ccc4c(c3)OCO4)cc2c1=O	CBX7 inh 0.48
COc1ccc(CNc2ccc3c(c2)nc(C)n3Cc2ccccc2)cc1OC	CBX7 inh 0.4
Cc1cccc(C)c1Nc1c(-c2ccccc2F)nc2cccc(C)n12	none
O=C1CC(c2ccc(-c3ccccc3)cc2)c2cc3c(cc2N1)OCO3 (stereo unspecified)	none
CCN(CC)S(=O)(=O)c1ccc(-c2csc(Nc3ccccc3OC)n2)cc1	none
O=C(Nc1ccc(-c2noc(COc3ccccc3Cl)n2)cc1)c1ccc2c(c1)OCO2	none
CCCCN(CCCC)S(=O)(=O)c1ccc(C(=O)Nc2nnc(CC)o2)cc1	CBX7 inh 0.051
Cc1cccc(-c2nc(CN3CCCC(C(=O)NC4CCC(C)CC4)C3)c(C)o2)c1 (stereo unspecified)	none
Cc1ccc2nc(-c3ccccn3)c(Nc3ccccc3)n2c1	CBX7 inh 0.11
CCOC(=O)C1CCN(C(=O)COc2ccc3c(c2)C(=O)CC(C)(C)O3)CC1	none
CCCCOc1ccc(-c2nc3ncccn3c2NC2CCCCC2)cc1	none
COC(=O)c1c[nH]n2c(NC3CCC(C)CC3)c(-c3cccc(C)c3)nc12 (stereo unspecified)	CBX7 inh 0.24
C=CCc1ccccc1OCC(O)CN1CCC(C)CC1 (stereo unspecified)	none
Cc1ccccc1-n1nc2c(c1NC(=O)c1ccc(OC(C)C)cc1)CS(=O)(=O)C2	none
COc1ccc(OC)c(-c2nc3ccccc3nc2-c2ccccc2)c1	none
O=C(c1ccccc1)c1ccc2nc(Cc3cc(Br)ccc3F)c(=O)[nH]c2c1	none

Compound activity as filed in PubChem BioAssay.
